# Source: PubChem (several laboratories)
# Only some compounds are listed: those with a hit (about 4.7% of all), similar ones and a draw of the others.
# DSG3 Ab inh = inhibitors of pemphigus antibody binding to human desmoglein-3 | P32926 | DSG3-coupled beads, scFv-anti-DSG3-GFP binding, flow cytometry; active compounds read low | binding (percent of control), % at 10 µM | 310,000 compounds, 0.48% hits;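 active = binding more than 3 SD below its plate's average and above zero; inconclusive = below that plate limit but binding exactly zero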;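 also: hits lower antibody fragment binding to DSG3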
# Target sequence (P32926 whole entry, looked up, the tested form may be a part): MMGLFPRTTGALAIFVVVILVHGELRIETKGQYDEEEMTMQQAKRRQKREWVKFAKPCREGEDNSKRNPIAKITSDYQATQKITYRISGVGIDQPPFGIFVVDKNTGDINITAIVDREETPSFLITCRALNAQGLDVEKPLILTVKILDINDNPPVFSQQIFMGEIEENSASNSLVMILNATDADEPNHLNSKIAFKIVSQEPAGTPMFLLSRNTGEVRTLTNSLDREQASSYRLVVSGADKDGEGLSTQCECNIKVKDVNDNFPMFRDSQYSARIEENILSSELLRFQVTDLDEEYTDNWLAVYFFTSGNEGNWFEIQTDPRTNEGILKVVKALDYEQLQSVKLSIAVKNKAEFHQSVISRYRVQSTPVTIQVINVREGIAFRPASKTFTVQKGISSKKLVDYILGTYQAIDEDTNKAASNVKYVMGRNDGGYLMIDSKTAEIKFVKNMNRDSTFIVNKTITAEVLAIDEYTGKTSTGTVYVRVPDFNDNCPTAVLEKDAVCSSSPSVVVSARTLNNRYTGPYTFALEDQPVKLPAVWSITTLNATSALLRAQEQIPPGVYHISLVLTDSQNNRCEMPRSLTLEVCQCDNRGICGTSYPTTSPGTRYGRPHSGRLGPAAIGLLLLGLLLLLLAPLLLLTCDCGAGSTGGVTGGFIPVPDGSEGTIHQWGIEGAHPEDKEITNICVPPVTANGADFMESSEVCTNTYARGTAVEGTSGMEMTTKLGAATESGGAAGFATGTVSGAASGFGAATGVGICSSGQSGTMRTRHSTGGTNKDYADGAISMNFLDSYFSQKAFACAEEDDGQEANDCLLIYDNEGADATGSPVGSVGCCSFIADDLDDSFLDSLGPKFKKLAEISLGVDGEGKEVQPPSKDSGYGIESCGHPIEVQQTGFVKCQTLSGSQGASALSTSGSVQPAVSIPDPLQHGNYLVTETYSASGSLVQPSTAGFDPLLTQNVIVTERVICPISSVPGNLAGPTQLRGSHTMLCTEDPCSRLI
# ADAM10 inh = inhibitors of human ADAM10 | 370,000 compounds, 0.62% hits | inhibition, % at 7 µM | AID 720582 | recombinant ADAM10, EDANS/DABCYL FRET peptide cleavage, 3 h;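 active = inhibition above a per-campaign cutoff equal to the mean of compounds falling between control-based bounds plus 3 SD, cut at about 20% in these data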;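 also: 0% = DMSO wells while the 100% control is not disclosed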
# rCAG binder = molecules binding r(CAG) RNA repeats. r(CAG) RNA repeat, TO-PRO-1 dye displacement fluorescence. inhibition, % at 3 µM. 370,000 compounds, 1.3% hits. AID 651821;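 active = inhibition above the plate cutoff, the mean of all test compounds on that plate plus 3 SD, cut at about 35% in these data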;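 also: 0% = DMSO alone and 100% = 100 µM mitoxantrone as full dye displacement; higher means more dye released from RNA so lower well fluorescence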
# MPTP inh = inhibitors of mitochondrial permeability transition pore; isolated mouse mitochondria, Ca2+ swelling absorbance, 30 min; inhibition, % at 10 µM; 360,000 compounds, 1.4% hits;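 active = inhibition of 50% or more, scaled per plate between neutral and stimulator controls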;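 also: 0% = DMSO wells given calcium and 100% = 1 mM EGTA wells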
# proKLK7 act = activates the human kallikrein-7 zymogen; P49862; purified proKLK7, EDANS-DABCYL substrate fluorescence; 100% is mature enzyme control, 0% vehicle; activation, % at 7 µM; 370,000 compounds, 0.9% hits; AID 652039;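 active = activation above the mean of all tested compounds plus 3 SD, computed per campaign excluding outliers beyond control limits, cut at about 13% in these data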
# ADAM17 inh = inhibitors of human ADAM17; P78536; recombinant ADAM17, EDANS/DABCYL FRET peptide cleavage; inhibition, % at 6.95 µM; 370,000 compounds, 0.83% hits; AID 720648;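 active = inhibition above the mean of compounds lying between control limits plus 3 SD, set per campaign, cut at about 8.5% in these data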;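 also: 0% = DMSO-only wells as the low control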
# proKLK7 act conf = proKLK7 activation, confirmation. shares compounds with proKLK7 act. purified proKLK7, EDANS-DABCYL substrate fluorescence; scaled: vehicle 0, mature enzyme 100. activation, % at 7 µM. 3,200 compounds, 68% hits;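 active = activation, as change over the incubation, above the mean of all tested compounds plus 3 SD, cut at about 13% in these data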
# EDANS-DABCYL int = optically interferes with EDANS-DABCYL signal, flagging KLK7 hits; shares compounds with proKLK7 act; EDANS-DABCYL substrate fluorescence interference, no enzyme, 4 h; solvent 0%, active enzyme control 100%; activation, % at 7 µM; 3,200 compounds, 80% hits;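 active = activation above the all-compound mean plus 3 SD, ignoring values outside control-based bounds, cut at about 4.8% in these data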;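 also: value is the 4 h activation minus the activation read at time zero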
# EDANS interf = EDANS fluorescence interference in dose response, no enzyme; shares compounds with proKLK7 act; EDANS-DABCYL peptide fluorescence interference; EC50, µM; 250 compounds, 20% hits;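 active = compounds that raise the fluorescence signal in this interference counterscreen, with EC50 at or below 10 µM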;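 also: intact quenched peptide substrate alone read at 355 nm excitation and 520 nm emission; signal is fluorescence gain from T0 to T4 after four hours at room temperature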
# Active calls of the source: *; i = inactive; ? = inconclusive; · = no result shown.
SMILES,DSG3 Ab inh,ADAM10 inh,rCAG binder,MPTP inh,proKLK7 act,ADAM17 inh,proKLK7 act conf,EDANS-DABCYL int,others
CCCN1CCN(CCCNC(=O)c2cc3c(=O)[nH]c4ccc(C)cc4c3s2)CC1,99.5,i,2.3,0.9,21.4*,-205.3,-16.5,-14.3,
O=c1nc(-c2ccccc2Cl)c2cc(F)ccc2[nH]1,94.1,i,-0.9,0.1,19.0*,-292.4,31.0*,26.2*,EDANS interf=i
O=C(O)CCC(=O)N1CCN(c2nc(-c3ccccc3)c3ccccc3n2)CC1,99.6,-442.6,7.3,0.4,31.7*,-182.7,7.5,8.6*,
CC1CCN(C(=O)CN2c3cccc4cccc(c34)S2(=O)=O)CC1,?,-359.2,2.7,1.7,17.5*,-101.0,9.3,7.1*,
O=C1C(Nc2ccccc2)=C/C(=N/S(=O)(=O)c2cccs2)c2ccccc21,106.4,·,·,10.1,·,·,·,·,
COc1cc(Cn2c3ccc(NC(=O)CCc4cccnc4)cc3c(=O)n2C)ccc1F,·,i,-1.1,-0.1,16.4*,-460.2,7.2,7.6*,
CN1C(=O)C2C(c3ccc(N(C)C)cc3)NN(Cc3ccccc3)C2C1=O (stereo not given),108.8,-72.2,3.5,1.7,15.2*,-18.6,14.0*,13.2*,
CCCNC(=O)COC(=O)c1cc2c(=O)n3ccccc3nc2s1,·,i,3.8,0.6,20.4*,-345.2,73.2*,85.9*,
CC[C@]12c3[nH]c4cc(-c5ccco5)ccc4c3CCN1C(=O)[C@@H](CC(=O)NCc1ccco1)C[C@@H]2C(=O)N1CCN(C(=O)C2CC2)CC1,102.2,i,11.7,10.8,100.0*,-290.1,66.5*,93.1*,
CC1(C(=O)NS(=O)(=O)c2ccc(C#N)cc2)CCN1C(=O)CCc1ccc(Cl)cc1Cl (stereo not given),·,-5.1,25.9,0.7,0.0,-2.3,·,·,
O=C(CN1C(=O)S/C(=C\C=C\c2ccccc2)C1=O)Nc1cccc(O)c1,107.1,13.6,17.7,2.6,-4.3,7.2,·,·,
O=C(Cc1ccc(NC(=O)C2CCN(C(=O)C3CCCC3)CC2)cc1)Nc1cccc(C(=O)N2CCCC2)c1,·,-10.5,1.8,·,1.1,-5.3,·,·,
O=C1CN(C(=O)COC(=O)COc2ccccc2)c2ccccc2N1,102.5,-6.9,0.9,-1.5,0.9,-3.7,·,·,
Cc1ccc(/C=C(\C#N)C(=O)Nc2cccc(C)n2)cc1,99.5,-11.0,5.7,-0.1,0.5,-12.5,·,·,
CC(C)(C)c1ccc(C(=O)Nc2cc(Cl)c(F)cc2C(=O)O)cc1,·,-1.1,·,·,·,0.4,·,·,
COc1ccc(-c2cc(C(=O)O)c(C)o2)cc1OC,102.4,-0.4,2.2,0.9,0.6,-1.4,·,·,
COC(=O)[C@]12C[C@H](CC(=O)N3CCC(c4ccccc4)CC3)C(=O)N(CCC3=CCCCC3)C1=C[C@H](COCc1ccccc1)O[C@@H]2C,·,6.3,7.2,·,1.0,2.9,·,·,
CCCC1CCC2(CC1)CCC2OC(=O)Nc1ccc(C)cc1 (stereo not given),·,0.7,·,·,·,0.1,·,·,
Cc1cccn2c(=O)c3cc(C(=O)NCCN4CCOCC4)c(=N)n(Cc4ccc(F)cc4)c3nc12,131.0,i,3.1,-0.3,16.7*,-445.1,-12.0,-6.5,
COc1nc(-c2ccccc2)c2cc(C)ccc2n1,110.1,i,-3.4,0.7,12.7*,-213.2,-1.8,1.6,
O=C(NC1CCCCC1)OC[C@@H]1CSCCS(=O)(=O)N1,·,-13.6,-1.6,·,-0.3,-3.8,·,·,
CCOC(=O)c1cc2c(=O)n3ccccc3nc2n(Cc2ccco2)c1=NC(=O)c1ccc(OC)cc1,108.2,i,29.7,5.7,12.7*,i,105.2*,104.0*,
CCCCN(CCCC)c1nc2ccccc2nc1C(C#N)C(=O)NCCCOC (stereo not given),124.0,-81.1,0.4,-3.6,-3.5,-25.1,·,·,
Cc1cc(C)c(OCC(O)CN2CCN(c3ccccn3)CC2)c(C)c1 (stereo not given),89.0,1.7,-8.3,1.1,0.6,1.7,·,·,
CN1CCN(c2ccccc2NC(=O)c2ccc(-c3ccccc3)cc2)CC1,109.6,7.1,1.0,45.8,-0.1,2.5,·,·,
SMILES,DSG3 Ab inh,ADAM10 inh,rCAG binder,MPTP inh,proKLK7 act,ADAM17 inh,proKLK7 act conf,EDANS-DABCYL int,others
O=C1CC(=O)N(Cc2ccco2)C(=S)N1,113.2,·,·,-2.6,·,·,·,·,
CCOC(=O)c1[nH]c2ccc(OC)cc2c1NC(=O)CCN1CCC(C)CC1,·,-357.8,-9.3,·,21.5*,-94.3,8.6,6.8*,
O=C(NCC1CCCO1)c1coc2nc3ccccc3nc12 (stereo not given),100.8,i,3.2,-0.6,79.8*,i,308.2*,292.6*,
COC(=O)/C=C/c1c(C)nc(NCc2ccccc2)nc1Cl,107.0,-431.3,8.3,1.0,29.0*,-156.9,50.2*,50.8*,
CCOC(=O)NC(=O)CSc1nc(C)cc(C)c1C#N,101.6,-184.0,-2.2,-0.8,98.9*,-47.7,90.9*,98.6*,
Cc1ccc(NC(=O)CN(c2ccc(Cl)cc2)S(=O)(=O)c2cc([N+](=O)[O-])ccc2Cl)cc1,·,10.7,4.8,13.1,-0.4,1.1,·,·,
Cc1ccc(NC(=O)c2ccc(N3CCOCC3)c([N+](=O)[O-])c2)cc1S(=O)(=O)N1CCOCC1,102.2,7.5,7.8,5.2,0.7,3.4,·,·,
O=C(NCCc1ccccc1)OCc1cn(-c2c(F)cccc2F)nn1,·,0.8,11.4,·,-0.9,-11.4,·,·,
O=C(Nc1ccc(F)cc1)Oc1ccccc1N1CCOCC1,·,-5.9,-1.2,7.3,0.1,-3.4,·,·,
Cc1ccc2nc(NC(=O)c3ccc(Cn4cc(Cl)cn4)o3)sc2c1,102.0,-166.2,8.4,1.6,57.0*,-63.9,-100.1,-80.7,
CCN(C(=O)COC(=O)c1ccccc1Oc1ccccc1)c1c(N)n(Cc2ccccc2)c(=O)[nH]c1=O,·,-5.0,3.0,1.0,0.5,-2.9,·,·,
COc1ccc(OC)c(/C=N/NC(=O)CN2CCSCC2)c1,103.3,i,-0.1,0.9,24.4*,-429.5,56.0*,46.8*,EDANS interf=i
COC(=O)c1ccc(C(=O)OC)c(NC(=O)Oc2ccccc2)c1,105.3,i,-1.6,-1.0,38.3*,i,74.9*,75.0*,
COc1ccc(/C=N/NC(=O)CN2CCSCC2)c(OC)c1,95.7,-2.1,0.1,-0.5,0.5,0.0,·,·,
